High-throughput results (PubChem)
Most compounds without a hit are left out; they make up all but 17% or so of the library.
TGFb SMAD3 inh = TGF-b pathway inhibition; 410,000 compounds, 1.2% hits; AID 588855; HepG2 CAGA-GFP TGF-b/SMAD3 reporter, GFP fluorescence, 18 h; TGF-beta stimulated, 500 pg/mL final; Potency, µM (top dose mostly 46.1 µM), inactives show top-dose activity, negative = inhibition, actives largely listed as inhibitors; also: % is scaled to controls: 0 for no effect and ±100 for the full control effect; nearly all actives have a fitted effect of over 65% in size
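First, reporter cells (HEPG2 CAGA-GFP) rested 2 h at 37 degrees C. Next, compounds were pinned in and TGF-beta added to 500 pg/mL final. After 18 h, GFP was imaged per cell and summed per well.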
ATXN2 expr inh = reduces ATXN2 reporter expression in HEK-293 cells. AID 1745845. 360,000 compounds, 0.72% hits. HEK-293 ATXN2-luciferase reporter, luminescence, 24 h. Potency, µM (series often up to 57 µM), inactives show top-dose activity change, negative = inhibition, usual class: inhibitors; also: % is scaled to controls: 0 for no effect and ±100 for the full control effect; nearly all actives have a fitted effect of over 55% in size
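qHTS (up to 57 uM final) was run with 24 h compound exposure of reporter cells at 37 °C. Each well was multiplexed: SteadyGlo luminescence measured ATXN2-luciferase expression after a fluorogenic Gly-Phe-AFC viability readout (25 uM final).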
ATXN viability = viability counter-screen for ATXN expression inhibitors | 400,000 compounds, 0.49% hits | S2 cells (HEK-293 line with an ATXN2-luciferase reporter) viability, CellTiter-Fluor protease fluorescence, 24 h | AID 651635 | Potency, µM (series often up to 56.7 µM), usual class: cytotoxic; also: nearly all actives have a fitted effect of over 40% in size
DT40 TDP1 CPT = growth inhibition of DT40 Tdp1-/-;hTDP1 cells with camptothecin (screen for TDP1 inhibitors); chicken DT40 Tdp1-/-;hTDP1 cells + 20 nM CPT, ATP luminescence, 48 h; Potency, µM (series often up to 46.2 µM), inactives show at the top dose activity change, negative = growth inhibition, hits mostly inhibitors; 420,000 compounds, 12% hits; AID 686979; also: % is scaled to controls: 0 for no effect and ±100 for the full control effect; nearly all actives have a fitted effect of over 55% in size
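Chicken DT40 Tdp1-/- cells stably complemented with human TDP1 were seeded at 400 cells/well in medium containing 20 nM camptothecin, exposed to pin-transferred compounds, and grown at 37 °C for at least 48 hr. Viability was read as ATP luminescence.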
DT40 TDP1 no CPT = qHTS for Inhibitors of human tyrosyl-DNA phosphodiesterase 1 (TDP1): qHTS in cells in absence of CPT; DT40 Tdp1-/- hTDP1 cells, no CPT, ATP luminescence, 48 h; Potency, µM (titrated, usually from 46.2 µM), without a hit: at the highest dose activity change, negative = growth inhibition, most hits filed as inhibitors; 420,000 compounds, 15% hits; also: % is scaled to controls: 0 for no effect and ±100 for the full control effect; nearly all actives have a fitted effect of over 55% in size
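Camptothecin absent (DMSO only). Human TDP1-complemented DT40 knockout cells, 400 cells/well, 37 °C for minimum 48 hr; ATP measured via CellTiter-Glo, 30 min dark incubation, luminescence.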
HepG2 viability = HepG2 cytotoxicity, counter-screen for TGF-b inhibitors | HepG2 CAGA-GFP viability, ATP luminescence, 18 h | Potency, µM (top dose mostly 46.1 µM), without a hit: top-dose activity change, negative = cytotoxicity, most hits filed as cytotoxic | 410,000 compounds, 0.76% hits | AID 588856
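CellTiter-Glo luminescence gave cytotoxicity after 18 hours at 37 degrees C. The cells were HepG2 CAGA-GFP in 1% FBS DMEM, stimulated with 500 pg/mL TGF-beta after compound addition. %Activity was normalised to no-cell wells (complete cell-killing) and DMSO (no toxicity), and curves were fitted and classified.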
An asterisk follows results filed as active; i = inactive; ? = inconclusive; / = no result given. Calls follow the shape of the dose curve; as a rule, active = well fitted curve in the direction sought with a large enough effect; inconclusive = small, poorly fitted or top-dose-only effect, or another doubt; inactive = no such curve, though single readings can be large; an effect the other way counts as inactive or inconclusive. Potency is read from the fitted curve at half-maximal effect.

SMILES | TGFb SMAD3 inh | ATXN2 expr inh | ATXN viability | DT40 TDP1 CPT | DT40 TDP1 no CPT | HepG2 viability
CCC(CC)NC(=O)c1ccc(Cl)cc1 | ? | 4% | i | -1% | 5% | 10%
COc1ccc(CCNc2nc(N3CCCCC3)nc(N3CCCCC3)n2)cc1OC | ? | -20% | i | ? | 23µM* | -19%
CC1CCN(CCCNC(=O)C2CCCN(c3ncnc4c3nc3n4CCCCC3)C2)CC1 (stereo unspecified) | -2% | -14% | i | -5% | -14% | -4%
CCOC(=O)c1ccc(NC(=O)Cn2nc(C)c3ccccc3c2=O)cc1 | -10% | 11% | i | -2% | 11% | 3%
Cc1cccc(NC(=O)C(=O)NCC2CCCN2S(=O)(=O)c2cccs2)c1 (stereo unspecified) | -7% | / | i | 13µM* | 8.2µM* | -28%
CC(=O)c1ccc(NC(=O)CSc2nc3nn(-c4ccccc4)c(=O)c-3c3n2CCCCC3)cc1 | 1% | -17% | i | 26µM* | 16µM* | -14%
Cc1ccc(-c2onc(C)c2C)cc1S(=O)(=O)N1CCOc2ccccc21 | ? | 0% | i | 18µM* | 21µM* | -40%
COc1ccc(C(=O)Nc2ccc(-c3nc4ncccc4o3)cc2C)cc1Br | 11% | -1% | i | 10µM* | ? | -1%
COCCN1C(=O)C(CC(=O)Nc2ccccc2)SC1=Nc1ccc(OC)cc1 (stereo unspecified) | -4% | -15% | ? | -6% | -13% | -4%
COc1ccccc1-c1nnc2sc(-c3cc4ccccc4o3)nn12 | 15% | -16% | ? | 1.2µM* | 1µM* | -3%
O=C(NCC1CCCO1)C1CCN(S(=O)(=O)c2ccc(Br)cc2)CC1 (stereo unspecified) | -8% | 0% | i | -10% | 10% | 0%
COc1ccc(NC(=O)C(C)N2C(=O)C3CC=C(Cl)CC3C2=O)cc1 (stereo unspecified) | 11% | 1% | i | -4% | -4% | 10%
NS(=O)(=O)c1ccc(NC(=O)CCC(=O)c2ccc(Cl)s2)cc1 | 12% | 9% | i | -9% | -2% | 17%
CCOc1cc(C(c2c(C)[nH]n(-c3ccccc3)c2=O)c2c(C)[nH]n(-c3ccccc3)c2=O)ccc1O | 11µM* | ? | / | ? | 5.2µM* | 8.9µM*
COc1ccc(S(=O)(=O)N2CCCCC2)cc1NC(=O)C1CC1 | 23% | 0% | i | 0% | -2% | 9%
Cc1ccc(-c2cc(-c3c(C)nn(C)c(=O)c3N)[nH]n2)cc1 | -6% | -3% | i | 16µM* | 9.2µM* | 1%
CCOC(=O)c1c(C)[nH]c(CCC(=O)Nc2ccccc2C(=O)OC)c1C | -3% | / | / | ? | 23µM* | -14%
CCN(CC)CCN(C(=O)c1ccc2c(c1)CCCC2)c1nc2ccc(F)cc2s1 | 8% | -3% | i | ? | ? | -32%
Cn1c(CSCc2ccc(Cl)c(Cl)c2)n[nH]c1=S | 5% | -21% | ? | ? | 23µM* | -3%
CN(CCO)c1ccc(C=NNc2ccc([N+](=O)[O-])cc2S(=O)(=O)Nc2ccccc2C(=O)O)cc1 | -29% | -6% | i | 2% | -17% | -7%
Cc1cc(C(=O)CSc2nc(N)cc(=O)[nH]2)c(C)n1CCc1ccc(F)cc1 | 5% | -22% | i | 18µM* | 12µM* | -41%
N[C@H](C(=O)O)[C@@H](O)c1ccc(O)c(O)c1 | / | 1% | i | ? | -11% | /
CC(=O)c1nn(-c2cccc(Br)c2)cc1C(=O)c1ccc(C)cc1 | -18% | / | / | ? | -1% | -19%
COc1ccc(NC(=O)NC(C)(C(F)(F)F)C(F)(F)F)cc1 | 0% | 2% | i | ? | 16µM* | 4%
Clc1cccc(CNCCNCc2cccc(Cl)c2)c1 | -24% | -24% | ? | -22% | ? | -22%
SMILES | TGFb SMAD3 inh | ATXN2 expr inh | ATXN viability | DT40 TDP1 CPT | DT40 TDP1 no CPT | HepG2 viability
CC(C)C[C@H](NC(=O)c1nc[nH]c1C(=O)NC(c1ccccc1)c1ccccc1)C(=O)OCc1ccccc1 | ? | -10% | ? | ? | ? | -18%
CC1CC(C)CN(c2oc(-c3ccco3)nc2C#N)C1 (stereo unspecified) | 0% | -11% | i | 18µM* | 21µM* | -12%
CCOc1cc(-c2ccccc2)nc2c1CN(S(=O)(=O)c1ccc(C)cc1)C(c1cccc(Cl)c1)C2 (stereo unspecified) | / | / | / | ? | 9.2µM* | /
Cc1cc(C(=O)NOCCO)c(Nc2ccc(I)cc2F)n(C)c1=O | / | -5% | / | / | / | /
COc1ccc(-c2ccc(C(=O)NCc3ccc(N(C)C)cc3)c3occc23)c(C)c1 | -10% | 12% | i | ? | 16µM* | -20%
Cc1ccc(S(=O)(=O)N2CCOCC2)cc1C(=O)OCC(=O)Nc1ccc2c(c1)OCO2 | 5% | 0% | ? | -22% | -11% | -24%
CCOc1ccc(S(=O)(=O)Nc2ccc3c(c2)N(C(C)=O)CCC3)cc1 | -19% | / | / | ? | 18µM* | -26%
Cc1cccc(C)c1NC(=O)C(CCc1ccccc1)N1CCC(c2ccccc2)CC1 (stereo unspecified) | / | / | / | 16µM* | 18µM* | /
CC(C)NC(=O)c1onc(CSc2ccc(Cl)cc2)c1C(=O)NC(C)C | ? | -2% | i | ? | -81% | 1%
O=C(Nc1ccc(Cc2ccncc2)cc1)c1ccc(Cl)c([N+](=O)[O-])c1 | -5% | -19% | ? | 16µM* | 18µM* | -39%
COC(=O)c1ccc2nc(-c3ccc(C)cc3)c(Cc3cccc(Cl)c3)n2c1 | / | -25% | ? | 16µM* | 16µM* | /
COc1ccc(N2CCN(C(=O)CN(c3ccccc3)S(=O)(=O)c3ccc(OC)cc3)CC2)cc1 | -19% | / | / | ? | 21µM* | -68%
Cc1ccc(N2CC(NC(=O)c3cc4ccccc4o3)CC2=O)cc1C (stereo unspecified) | -1% | / | / | -27% | -20% | -12%
COc1ccc(Cl)cc1CN1C(=O)C(Cc2ccccc2)ON=C1C (stereo unspecified) | 3% | -18% | i | ? | -20% | -12%
COc1ccc(C)cc1NC(=O)c1cc2c(=O)n(Cc3cccnc3)ccc2nc1C | 26% | 2% | i | -7% | -15% | -4%
CCN1CCN(c2ccc(S(=O)(=O)N3CCCCC3)cc2NC(=O)/C=C/c2ccc(F)cc2)CC1 | ? | -15% | i | ? | ? | -75%
O=C(NCCc1cn[nH]c1)C1CCC(=O)N(CCc2cccc(F)c2)C1 (stereo unspecified) | -1% | 10% | i | ? | ? | 1%
